The values below come from PubChem BioAssay (NCATS).

Records with an inconclusive call do not appear. The source made the active and inactive calls. Calls follow the shape of the dose curve; as a rule, active = well fitted cell-killing curve with a large enough effect; inconclusive = small, poorly fitted or top-dose-only effect, or effect the other way; inactive = no such curve, though single readings can be large or run the other way.
Potency is read from the fitted curve at half-maximal effect.

This experiment in a line: Quantitative highthroughput screen to assess conditional lethalithy of NOMO1 cells grown in Human Plasma-Like Medium with dialyzed fetal bovine serum (HPLM+ds) (AID 1963878). Also: nearly all actives have a fitted effect of over 35% in size. To be noted: NOMO1 AML cells in HPLM+ds, CellTiter-Glo viability, 48 h; series mostly up to 45.8 µM; viability: at the top concentration. An excerpt: Assay Provider: Jason Cantor Ph.D.
Department of Biochemistry
University of Wisconsin-Madison, Madison, WI, USA
Chemical screening studies have identified drug sensitivities across hundreds of cancer cell lines but most putative therapeutics fail to translate. Discovery and development of drug candidates in models that more accurately reflect nutrient levels in human blood is a major challenge. Here we performed high-throughput screens in conventional versus Human Plasma-Like Medium (HPLM) to identify compounds that were "missed" when screening using the artificial culture condition. Sets of conditional anticancer compounds spanned phases of clinical development and included non-oncology drugs were assessed. […] We also traced conditional phenotypes for several chemotherapeutics to availability of HPLM-specific metabolites and confirmed others for compounds whose reported targets are encoded by nonessential genes. Our findings establish generalizable strategies for exploiting conditional lethality in HPLM to reveal therapeutic candidates and mechanisms of action in cancer cells.
Described herein are the results of each viability screens against three cell lines: NOMO1 (an acute myeloid leukemia cell line); P12-Ichikawa (a T-cell acute lymphoblastic leukemia); and SEM (a B-cell ALL). Each assay was screened using 3 different cell culture media: homemade human plasma-Like medium with 10% dialyzed fetal bovine serum (HPLM+ds); RPMI1640 with 10% untreated FBS and 5mM glucose (RPMI+s); and RPMI1640 with 10% dialyzed fetal bovine serum and 5 mM glucose (RPMI+ds).
PROTOCOL TABLE (as described by Inglese J, Shamu CE and Guy RK. 2007)
SEQUENCE No. (e.g., 1, 2, 3, etc.); […] (e.g., Cells, Incubation, Reagent, etc.); VALUE and DESCRIPTION.
1; Cells; 5 uL; white, solid bottom 1536-well Greiner assay plate.
2; Compounds; 23 nL; Kalypsis pin tool (Wako USA) equipped with a 1536-well pin head to transfer to the assay plates.
3; Incubation; 48 hours; 37C incubation.
4; Reagent; 3 uL; CellTiter Glo (Promega).
5; Incubation; 5 min, room temperature
6; Detection; Luminescence, Viewlux PerkinElmer.
NOTES (numbers refer to Sequence numbers above)
1. Briefly, 5 ul of cell reagent was dispensed using a Multidrop Combi Dispenser. The NOMO1 and SEM cells were plated at 500 cells/well and the P12-Ichikawa line at 1000 cells/well.
2. After seeding the cells, 23 nL of MIPE 4.1 library compounds (in DMSO) were added to each plate using a Kalypsys 1536 Pintool dispenser. Bortezomib at final concentration of […] and DMSO were added to each plate as positive and negative controls respectively. For each screen, MIPE 4.1 compounds were added over an eleven-point concentration range […] in 3-fold dilutions.
3. Each plate was covered with a stainless steel gasketed lid to prevent evaporation and incubated for 48 hour at 37C, 95% relative humidity, and 5% CO2.
4-5. Three microliter CellTilter-GloTM luminescent substrate mix (Promega) reagent was added to the assay plate and incubated at room temperature for 5 min.
6. The luminescence signal was measured using a ViewLux (PerkinElmer) multiplate reader with a 2 second exposure time per plate. Data for each compound were normalized as percent viability such that measurements for DMSO and the empty well controls in each plate were defined as 100% and 0%, respectively.
With `COc1cccc2c1[C@]13CCN(CC4CC4)[C@H](C2)[C@]1(OC)CCC(=O)C3`, the viability (as a rule, a read-out of living cells in per cent, often relative to untreated cells) was 90.6% (inactive).
On the same count and under the same terms, to `CC(=Cc1csc(C)n1)[C@@H]1C[C@H]2O[C@@H]2CCC[C@H](C)[C@@H](O)[C@@H](C)C(=O)C(C)(C)[C@@H](O)CC(=O)O1` belongs 26.9% (inactive); to `c1cc2c(cc1[C@H]1OC[C@H]3[C@H]1CO[C@H]3c1ccc3c(c1)OCO3)OCO2`, 91.6% (inactive); to `O=c1[nH]c2ccccc2n1C1CCN(Cc2ccc(-c3[nH]c4cc5ncnc5cc4nc3-c3ccccc3)cc2)CC1`, 83.9% (inactive).
Still for that read-out and setting: the same measure for `C#C[C@]1(O)C=C[C@@H]2[C@@H]3CCC4=CC(=O)CC[C@@H]4[C@H]3CC[C@@]21CC`: 98.3% (inactive); for `O=[N+]([O-])c1ncc[nH]1`: 89% (inactive); for `CCCC(C)(COC(N)=O)COC(=O)NC(C)C` (stereo not given): 108% (inactive).
Take `COc1ccc2c(c1)CN(C)CC2c1ccc(Cl)c(Cl)c1` (stereo not given): the Potency was 3.32 µM (active).
On the same count and under the same terms, to `COc1ccc2c(c[n+](C)c3c4cc5c(cc4ccc23)OCO5)c1OC` belongs 20.9 µM (active).
For the compound `CC=C(C)C(=O)N[C@@H](c1ccccc1)[C@@H](O)C(=O)O[C@H]1C[C@@]2(O)[C@@H](OC(=O)c3ccccc3)[C@@H]3[C@]4(OC(C)=O)CO[C@@H]4C[C@H](O)[C@@]3(C)C(=O)[C@H](OC(C)=O)C(=C1C)C2(C)C`, the “viability” value was 20.8% (inactive).
Regarding `C[C@](O)(CS(=O)(=O)c1ccc(F)cc1)C(=O)Nc1ccc(C#N)c(C(F)(F)F)c1`, the “viability” value is 114% (inactive).
Same read-out and setting: the same measure for `C[C@H]1CCCC=CC2C[C@H](O)C[C@@H]2[C@H](O)C=CC(=O)O1` (stereo not given in full): 2.85% (inactive); for `CC(O)=C(C#N)C(=O)Nc1cc(Br)ccc1Br`: 91.7% (inactive).
As for `CCCC[N+]1(C)[C@H]2CC(OC(=O)[C@H](CO)c3ccccc3)C[C@H]1[C@H]1O[C@H]12` (stereo not given in full), the Potency was 11.8 µM (active).
In the case of `Cc1cc(SCc2sc(-c3ccc(C(F)(F)F)c(F)c3)nc2C)ccc1OCC(=O)O`, the “viability” value is 97% (inactive).
Same read-out and setting: to `C[C@]12Cc3cn[nH]c3C[C@@H]1CC[C@@H]1[C@H]2CC[C@@]2(C)[C@H]1CC[C@]2(C)O` belongs 100% (inactive).
With `N[C@@H](Cc1ccc(N(CCCl)CCCl)cc1)C(=O)O`, the Potency was 7.43 µM (active).
Take `COc1ccc(C(=O)c2c(C)n(CCN3CCOCC3)c3ccccc23)cc1`: the “viability” value is 87.4% (inactive).
For the compound `C[C@](O)(COc1ccc(C#N)cc1)C(=O)Nc1ccc(C#N)c(C(F)(F)F)c1`, the “viability” value is 78.4% (inactive).
Same read-out and setting: to `C[C@]12CCC(=O)C=C1CC[C@@H]1[C@H]3CC[C@](C)(O)[C@@]3(C)CC[C@@H]12` belongs 93.9% [at 92.2 µM] (inactive); to `Cn1cc(C2=C(c3cn(C4CCN(Cc5ccccn5)CC4)c4ccccc34)C(=O)NC2=O)c2ccccc21`, 115% (inactive); to `C[C@]12CC[C@H]3[C@@H](CCC4=CC(=O)CC[C@@]43C)[C@H]1CC[C@H]2OC(=O)CCC1CCCC1`, 101% (inactive).
Turning to `c1ccc2c(CN3CCNCC3)cccc2c1`, the “viability” value was 80.8% (inactive).
Regarding `Cc1nc(-c2ccc(-c3ccc(C(=O)N4CCc5cc6c(cc54)C4(CCN(C)CC4)CO6)cc3)c(C)c2)no1`, the “viability” value was 110% (inactive).
Consider `C[C@@H]1CC[C@H]2[C@@H](C)C(=O)O[C@@H]3O[C@@]4(C)CC[C@H]1[C@]32OO4`, for which the “viability” value was 102% (inactive).
Take `CC(C)N(CCNC(=O)CN1CCCC1=O)C(C)C`: the “viability” value was 100% (inactive).
On the same count and under the same terms, the same measure for `CC[C@@H](C(N)=O)N1CCCC1=O`: 94.2% (inactive); for `CN(C)CCN(C)CCc1ccc(Cl)c(Cl)c1`: 93.5% (inactive); for `O=C(O)c1nn(Cc2ccc(Cl)cc2Cl)c2ccccc12`: 82.9% (inactive).
With `COc1cc(OC)c(OC)cc1C=O`, the “viability” value is 78.7% (inactive).
Regarding `C[C@@H]1C[C@@H]([C@H](O)CC2CC(=O)NC(=O)C2)C(=O)[C@@H](C)C1`, the Potency was 1.18 µM (active).
With `COC1=CC(C)=C[C@@H](C)[C@@H](O)[C@@H](C)CC(C)=CC=C[C@H](OC)[C@H]([C@@H](C)[C@@H](O)[C@H](C)[C@@]2(O)C[C@@H](O)[C@H](C)[C@@H](C(C)C)O2)OC1=O`, the Potency is 0.0662 µM (active).
In the case of `CCNC(=O)CC1N=C(c2ccc(Cl)cc2)c2cc(OC)ccc2-n2c(C)nnc21` (stereo not given), the “viability” value is 72.7% (inactive).
As to `CC(=O)N(C)c1cccc(-c2ccnc3c(C(=O)c4cccs4)cnn23)c1`, the “viability” value is 99.8% (inactive).
In the case of `CCNC(=O)C[C@@H]1N=C(c2ccc(Cl)cc2)c2cc(OC)ccc2-n2c(C)nnc21`, the Potency was 5.9 µM (active).
As for `CCOC(=O)c1cncn1[C@H](C)c1ccccc1`, the “viability” value was 99.7% (inactive).
Regarding `CC1=C(O)C(=O)C=C2C1=CC=C1[C@@]2(C)CC[C@@]2(C)[C@@H]3C[C@](C)(C(=O)O)CC[C@]3(C)CC[C@]12C`, the Potency was 2.96 µM (active).
`O=C(NCC1CCOCC1)c1cnc(Nc2ccc(Cl)cc2Cl)nc1C(F)(F)F`: the “viability” value was 102% (inactive).
Same read-out and setting: to `Clc1ccccc1C(c1ccccc1)(c1ccccc1)n1cccn1` belongs 113% (inactive); to `Oc1ccc2c3c1O[C@H]1c4[nH]c5c(c4C[C@@]4(O)[C@@H](C2)N(CC2CC2)CC[C@]314)C[C@@]1(O)[C@H]2Cc3ccc(O)c4c3[C@@]1(CCN2CC1CC1)[C@H]5O4`, 108% (inactive).
